# Screening data from PubChem BioAssay.
# Anthrax LF prot: blocks Bacillus anthracis lethal factor protease; P15917; multiplex microsphere protease cleavage assay, LF; inhibition, % at 10 µM; 0.12% of 360,000 active; AID 588501
# Target sequence (P15917 whole entry, looked up): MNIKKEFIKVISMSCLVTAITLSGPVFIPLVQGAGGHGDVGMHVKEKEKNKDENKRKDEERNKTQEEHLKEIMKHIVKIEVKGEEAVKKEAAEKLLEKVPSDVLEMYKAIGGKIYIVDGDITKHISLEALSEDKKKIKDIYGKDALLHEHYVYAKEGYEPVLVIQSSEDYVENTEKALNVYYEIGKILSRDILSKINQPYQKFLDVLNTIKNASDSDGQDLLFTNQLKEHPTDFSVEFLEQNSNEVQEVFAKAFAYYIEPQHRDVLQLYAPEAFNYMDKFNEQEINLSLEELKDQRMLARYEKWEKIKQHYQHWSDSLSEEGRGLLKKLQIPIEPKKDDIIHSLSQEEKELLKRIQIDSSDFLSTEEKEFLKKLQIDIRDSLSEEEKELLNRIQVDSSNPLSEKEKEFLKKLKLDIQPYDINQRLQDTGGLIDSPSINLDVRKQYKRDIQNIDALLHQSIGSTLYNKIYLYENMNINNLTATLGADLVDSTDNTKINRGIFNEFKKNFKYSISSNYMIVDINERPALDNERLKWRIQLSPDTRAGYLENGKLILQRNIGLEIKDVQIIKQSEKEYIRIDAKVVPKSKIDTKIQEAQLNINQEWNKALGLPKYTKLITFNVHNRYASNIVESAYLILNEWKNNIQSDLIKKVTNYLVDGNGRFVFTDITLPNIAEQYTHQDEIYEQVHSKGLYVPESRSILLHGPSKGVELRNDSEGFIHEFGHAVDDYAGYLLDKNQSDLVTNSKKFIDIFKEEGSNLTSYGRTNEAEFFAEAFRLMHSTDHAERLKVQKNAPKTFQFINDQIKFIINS
# BoNT-F LC inh: BoNT F light chain protease inhibition; Multiplex microsphere protease cleavage assay, flow cytometry; inhibition, % at 10 µM; 0.22% of 360,000 active; in the data active means inhibition above about 35%, passing the limit was not always enough; inconclusive means no clear call, values can overlap the other calls
# Bead autofluor: counter-screen for toxin protease inhibitors: compound fluorescence | compound autofluorescence counterscreen, microsphere flow cytometry; active compounds read high | fluorescence intensity (test concentration not listed) | 3.1% of 360,000 active | AID 624483; in the data active means fluorescence intensity above about 16000; inconclusive means no clear call, values can overlap the other calls
# TcdB inh: inhibitors of Clostridioides difficile toxin B glycohydrolase | P18177 | TcdB glycohydrolase enzymatic assay, plate reader | inhibition, % at 9.99 µM | 0.24% of 350,000 active | AID 652162; in the data active means inhibition above about 10%
# BoNT-A LC inh2: blocks Botulinum neurotoxin A light chain protease. inhibition, % at 10 µM. AID 588499. multiplex microsphere protease substrate cleavage, flow cytometry. 0.17% of 360,000 active
# Numbers stand for hits; n = inactive; u = inconclusive; x = no result given. This is one part of a sample in which hits are shown more often than they occur. Unless noted, no stated cut-off is given here; in the data, active means inhibition above about 30%; inconclusive means no clear call, values can overlap the other calls; inactive means below that.
SMILES,Anthrax LF prot,BoNT-F LC inh,Bead autofluor,TcdB inh,BoNT-A LC inh2
CC(C)N1C(=O)S/C(=C/c2cccnc2)C1=O,n,n,22160,x,u
C[C@@H]1CCCCO[C@H](CN(C)CC2CCCCC2)[C@H](C)CN([C@@H](C)CO)C(=O)c2cc(NS(=O)(=O)c3ccccc3)ccc2O1,x,x,x,n,x
Cc1ccccc1C(=O)Oc1ccc(Br)cc1C(=S)N1CCCC1,n,n,22492,x,u
CCOC(=O)c1ccccc1NC(=O)COC(=O)CSCC(=O)Nc1cc(C)on1,n,n,n,n,n
CCn1c(SCC(=O)Nc2nccs2)nnc1-c1cccnc1,n,n,u,n,n
COc1ccc(C(=O)O/N=C/c2c(C(F)(F)F)nn(C)c2SCc2ccccc2Cl)cc1,n,n,22636,x,n
Cc1cc(C(=O)Nc2cccc3c2O[C@H](CN(C)S(=O)(=O)c2ccc(F)cc2)[C@H](C)CN([C@@H](C)CO)C3=O)n(C)n1,x,x,x,n,x
O=C(O/N=C1/CCSc2ccccc21)c1ccc(F)cc1,n,n,24780,n,u
C[n+]1c(/C=C/c2ccc(O)cc2)ccc2ccccc21,n,n,n,n,n
O=c1nc2sc3ccccc3n2c(=O)n1-c1cccc(Cl)c1,n,n,n,x,n
NC(=O)c1c(-c2ccccc2)oc2ccc(O)cc12,n,n,22271,x,n
C/C(=N\Nc1ccc([N+](=O)[O-])cc1)c1cccc(N)c1,n,n,n,15.2,n
CCCCOC(=O)c1ccc(O)cc1,n,n,n,n,n
Cc1ccc(-n2nc3c(c2NC(=O)c2c(-c4ccccc4Cl)noc2C)CS(=O)(=O)C3)c(C)c1,n,n,23658,n,u
C[C@@H]1CN([C@H](C)CO)C(=O)c2cc(NC(=O)Nc3ccc(F)cc3)ccc2O[C@H]1CN(C)C(=O)Nc1ccc(F)cc1,x,x,x,n,x
CCc1cc(C(=O)OC)c(N2C(=O)C3C4C=CC(C4)C3C2=O)s1 (stereo unspecified),n,n,23671,x,n
CC(C)C#Cc1ccc2c(c1)O[C@H](CN(C)C(=O)Cc1ccccn1)[C@@H](C)CN([C@@H](C)CO)S2(=O)=O,x,x,x,n,x
COc1cccc(-c2csc(N3CCN(S(=O)(=O)c4ccc(F)cc4)CC3)n2)c1,n,n,21656,x,n
CCC1CCCCN1C(=O)Cn1c(=O)n(CCC(=O)NCc2ccco2)c(=O)c2sccc21 (stereo unspecified),n,n,n,x,n
CN(C)C(=O)c1cccc(-c2ccc3c(c2)[C@@H]2[C@@H](CCN2C(=O)Nc2ccc(F)cc2)[C@H](CO)N3C)c1,x,x,x,n,x
Cc1ccc(S(=O)(=O)N(C)C[C@H]2Oc3ccc(NC(=O)Nc4ccc(F)cc4)cc3C(=O)N([C@@H](C)CO)C[C@@H]2C)cc1,x,x,x,n,x
NS(=O)(=O)c1ccc(NC(=O)CSc2ncccn2)cc1,n,n,n,n,n
CCN=C1SC(CC(=O)NC(N)=O)C(=O)N1CC (stereo unspecified),n,n,n,x,n
COc1ccccc1NC(=O)N1CCN(c2cccc(C(F)(F)F)c2)CC1,n,n,23145,n,n
C=CCn1c(SCC(=O)Nc2ccc3c(c2)OCO3)nnc1-c1cc(Br)ccc1O,n,n,24540,x,n
SMILES,Anthrax LF prot,BoNT-F LC inh,Bead autofluor,TcdB inh,BoNT-A LC inh2
CC1CCN(C(=O)c2cc3c(=O)n4ccccc4nc3s2)CC1,n,n,n,n,n
O=C(C[C@@H]1C=C[C@H](NC(=O)CN2CCOCC2)[C@H](CO)O1)NCCc1ccncc1,x,x,x,n,x
O=S(=O)(NCc1ccccc1)c1cccc(S(=O)(=O)N2CCOCC2)c1,n,n,21829,x,n
C=CCOc1ccc(/C(CC)=N/O)c(OC)c1,n,n,23301,x,u
CCCNC(=O)[C@H]1[C@H](CO)[C@H]2Cn3c(ccc(-c4ccccc4OC)c3=O)[C@H]2N1C(=O)CC,x,x,x,n,x
CCOC(=O)N1CCN(C(=O)COc2ccc(S(=O)(=O)NCC(C)C)cc2C)CC1,n,n,21204,x,n
CN1CCN(C(=O)c2ccc(-c3nn(C)c(=O)c4ccccc34)cc2)CC1,n,n,n,x,n
COc1ccc(S(=O)(=O)Nc2ccc3c(c2)C(=O)N([C@@H](C)CO)C[C@H](C)[C@@H](CN(C)C(=O)CCC(F)(F)F)OCCCC[C@H](C)O3)cc1,x,x,x,n,x
CCN1C(=O)/C(=C/N(C)C)c2ccccc21,n,n,16312,x,n
CCN(CC)S(=O)(=O)N1CCC(C(=O)NCCN2CCOCC2)CC1,n,n,22119,x,n
O=C(C[C@@H]1CC[C@H]2[C@@H](COC[C@@H](O)CN2Cc2ccncc2)O1)NCc1ccncc1,x,x,x,n,x
CCOC(=O)C1=C(N)n2c(s/c(=C/c3ccco3)c2=O)=C(C(=O)OC)C1c1ccco1 (stereo unspecified),n,n,20070,x,u
CC(=O)c1cc(NC(=O)c2cccc(C(F)(F)F)c2)c(=O)oc1C,n,n,n,n,n
c1ccc2c(c1)[nH]c1c(N3CCOCC3)ncnc12,n,n,n,n,n
CCOC(=O)N1CCN(c2cc(=O)n(-c3ccc(OCC)cc3)c(=O)[nH]2)CC1,n,n,22900,n,n
O=C(C[C@H]1C[C@H]2c3cc(NC(=O)C4CCOCC4)ccc3O[C@H]2[C@H](CO)O1)NCc1ccccn1,x,x,x,n,x
C[C@H]1CN([C@@H](C)CO)C(=O)c2cc(C3=CCCCC3)cnc2O[C@H]1CN(C)Cc1ccccc1,x,x,x,n,x
CCn1c(Cc2ccccc2)nnc1SCC(=O)Nc1nc(C)c(C)s1,n,n,21539,x,n
O=C(Nc1ncc(Cc2ccc(SC(F)F)cc2)s1)c1ccccc1,n,n,21972,x,n
COc1cccc(Oc2nnnn2-c2ccccc2)c1,n,n,n,n,n
O=C(NNC(=O)C1CC1c1ccccc1)Nc1cccc(Cl)c1 (stereo unspecified),n,n,n,x,n
CO[C@@H]1CN(C)C(=O)c2cc(NC(C)=O)ccc2OC[C@H](C)N(C(=O)c2ccncc2)C[C@@H]1C,x,x,x,n,x
CCC(=O)N1CC2(C1)[C@@H](c1ccc(-c3ccc(C)cc3)cc1)[C@@H](CO)N2S(C)(=O)=O,x,x,x,n,x
O=C(c1ccc2ccccc2c1)N1CCN(c2ccccc2)CC1,n,n,19676,n,u
COc1ccc(C2N(C(=O)CN3CCOCC3)CCN2S(=O)(=O)c2ccccc2)cc1 (stereo unspecified),n,n,22919,x,u
SMILES,Anthrax LF prot,BoNT-F LC inh,Bead autofluor,TcdB inh,BoNT-A LC inh2
COCCNC(=O)C[C@H]1CC[C@@H]2[C@H](COc3ccc(NC(=O)C4CCOCC4)cc3C(=O)N2C)O1,x,x,x,n,x
Cc1nc2[nH]c(=S)[nH]c2c(=O)[nH]1,n,n,n,29,n
Cc1noc(C)c1S(=O)(=O)Nc1ccc2c(c1)C(=O)N([C@H](C)CO)C[C@H](C)[C@H](CN(C)C(=O)Cc1ccccc1)OCCCC[C@H](C)O2,x,x,x,n,x
COc1ccccc1-c1cn(CC[C@@H]2CC[C@H](NC(=O)C3CC3)[C@H](CO)O2)nn1,x,x,x,n,x
O=C(Cc1cccs1)Nc1nc(-c2ccc(F)cc2F)cs1,n,n,17771,x,n
COc1ccc(/C=C2/SC(=S)N(CCC(=O)O)C2=O)cc1,n,n,21113,x,n
O=C(Nc1ccccc1)N[C@H]1CC[C@@H](CCn2cc(-c3ccccc3F)nn2)O[C@@H]1CO,x,x,x,n,x
O=C(N[C@H]1CC[C@H](CCn2cc(C3CC3)nn2)O[C@H]1CO)c1cccnc1,x,x,x,n,x
